High-throughput results deposited in PubChem BioAssay by several laboratories.
Only some compounds are listed: those with a hit (about 4.4% of all), similar ones and a draw of the others.
PfHsp90 yeast 2: inhibits growth of yeast expressing Plasmodium falciparum Hsp90; S. cerevisiae expressing PfHsp90, BacTiter-Glo ATP, 48 h; yeast lacking PDR1 and PDR3 efflux regulators; AID 504621; 0.32% of 310,000 active; inhibition, % at 9.4 µM;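 active = every replicate shows inhibition above about 80%, whatever the replicate mean, limit read from the data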
Mot1-301 SUMO: blocks SUMOylation pathway, rescuing yeast Mot1-301 growth. 1% of 320,000 active. growth rescue, % at 18.8 µM. S. cerevisiae Mot1-301 growth rescue, ATP luminescence, 38.5C; percent above DMSO median, 100 means doubled;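 active = every valid replicate shows activation above 250% relative to neutral control wells; inactive = the rest, any valid replicate at or below 250%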
tim10-1 inh: growth inhibitors of tim10-1 mutant yeast; inhibition, % at 20 µM; 2.2% of 330,000 active; S. cerevisiae tim10-1 ts strain growth, BacTiter-Glo, 24 h;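 active = inhibition of at least 40%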;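 also: mutant grown at 25 °C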
TIM10 inh: TIM10 yeast growth inhibition | S. cerevisiae TIM10 strain growth, BacTiter-Glo luminescence, 24 h | inhibition, % at 10 µM | 1.4% of 330,000 active | AID 463195;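 active = inhibition of 40% or more at the single tested concentration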;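 also: wild-type TIM10 isogenic control strain grown at permissive 25 °C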
tim23-1 inh: tim23-1 yeast growth inhibition; S. cerevisiae tim23-1 growth, BacTiter-Glo luminescence, 24 h; inhibition, % at 20 µM; 1.3% of 330,000 active;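 active = growth inhibition of the mutant yeast at or above 50%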;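 also: temperature-sensitive mutant grown at 25 °C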
tim10-1 confirm: confirmation of tim10-1 mutant yeast growth inhibitors; shares compounds with tim10-1 inh; S. cerevisiae tim10-1 ts strain growth, BacTiter-Glo, 24 h; inhibition, % at 20 µM; 56% of 7,400 active; AID 463213;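 active = inhibition of yeast growth at or above a set limit in either of two repeat tests at 20 µM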;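 also: tim10-1 mutant grown at permissive 25 °C to find synthetic lethal compounds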
Numbers stand for hits; - = inactive; . = no result shown; ! = a repeat was not active.

SMILES | PfHsp90 yeast 2 | Mot1-301 SUMO | tim10-1 inh | TIM10 inh | tim23-1 inh | tim10-1 confirm
CCOc1ccc(C(=O)CC(Sc2ccc(C)cc2)C(=O)O)cc1 (centres undefined) | - | - | - | - | - | .
CC(C)(C)c1ccc(S(=O)(=O)CC(O)CSc2nc3c(cc2C#N)CCCC3)cc1 (centres undefined) | - | . | 40.3 | - | - | -
O=[N+]([O-])c1ccc(N2CCCCCC2)c(S(=O)(=O)N2CCCCC2)c1 | - | - | 47.8 | - | - | -
O=C(Nc1ncc([N+](=O)[O-])s1)c1cccs1 | - | - | 43! | - | - | 38
N#Cc1c(N)n(CCCN2CCOCC2)c2nc3ccccc3nc12 | - | - | - | - | - | .
Cc1ccc(NC(=S)NCc2ccc3c(c2)OCO3)cc1C | - | - | - | - | - | .
N/C(=N\OC(=O)C1CCCCC1)c1cccc([N+](=O)[O-])c1 | - | - | 47.3 | - | - | 49.0
O=C(c1ccc(CSc2ccccc2)cc1)N1CCN(c2ccccc2)CC1 | - | - | 45 | - | - | 40
COc1ccc(NC(=O)Nc2cccc3c2O[C@H](CN(C)C(=O)Nc2c(C)noc2C)[C@@H](C)CN([C@H](C)CO)C3=O)cc1 | - | - | - | - | - | .
CC1CCCCN1C(=O)C1CCN(c2nc(-c3ccccc3)nc3c2CCC3)CC1 (centres undefined) | - | - | 56.4 | - | - | -
COc1cc(NC(=S)Nc2cccc(Cl)c2Cl)c(OC)cc1Cl | - | - | 42 | - | - | -
CCC(=O)c1cn([C@H](CCC(OC)OC)CC(=O)OC(C)(C)C)cc1CC | - | - | - | - | - | .
CCCC1CCC(C(=O)Nn2c(C)nc3ccccc3c2=O)CC1 (centres undefined) | - | - | 46.9 | - | - | -
Fc1cccc(NC(=S)NC2CCCCCCC2)c1 | - | - | 50 | - | - | -
CCOc1ccccc1NC(=O)CSc1nnc(CCC(=O)Nc2ccccc2F)n1C | - | - | - | - | - | .
Cc1ccc(S(=O)(=O)CNC(=S)c2cccc(C)c2)cc1 | - | - | - | - | - | .
O=C1c2ccccc2C(=O)N1CC1c2ccccc2CCN1C(=O)C1CCCCC1 (centres undefined) | - | - | - | - | - | .
CCN1/C(=C/c2ccc3cc(C)ccc3[n+]2C)Sc2ccc3sccc3c21 | - | . | . | . | . | .
Nc1c(C(=O)Nc2ccc(Br)cc2)sc2nc(-c3ccco3)ccc12 | - | - | - | - | - | .
CCc1ccc(NC(=O)C2CCCN2S(=O)(=O)c2ccc3c(c2)n(C)c(=O)c(=O)n3C)cc1 (centres undefined) | - | - | - | - | - | .
Cc1ccc(C(=O)c2oc3ccc(Cl)cc3c2NC(=O)CN2CCN(C)CC2)cc1 | - | - | 49.0 | - | - | -
COc1ccc(F)cc1S(=O)(=O)n1nnc2ccccc21 | - | - | 50 | - | - | 41
O=C(Nc1cccnc1)c1ccc([N+](=O)[O-])o1 | - | - | - | - | - | .
O=C(N/N=C/c1ccc(Cl)cc1Cl)c1ccc2nc[nH]c2c1 | - | - | - | - | - | .
COc1cc2c(cc1NC(=O)COC(=O)[C@@H](NC(=O)c1ccccc1F)C(C)C)oc1ccccc12 | - | - | 40.4 | - | - | -
SMILES | PfHsp90 yeast 2 | Mot1-301 SUMO | tim10-1 inh | TIM10 inh | tim23-1 inh | tim10-1 confirm
CCCCCCOc1ccc(N2C(=O)CC(N3CCN(CCN=CC4C(=O)CC(C)(C)CC4=O)CC3)C2=O)cc1 (centres undefined) | - | - | 43 | - | - | 41
Cc1cc(Cl)ccc1NC(=O)CN1C(=O)NC2(CCCc3ccccc32)C1=O (centres undefined) | - | - | - | - | - | .
CCC(=O)Oc1ccc(-c2nc(-c3cccnc3)no2)cc1 | . | - | 46.7 | - | - | 46.0
CCc1ccc2c(c1)/C(=N/N(C)C(=S)NC)C(=O)N2 | - | - | - | - | - | .
O=C(O)/C=C/C(=O)c1ccc2c(c1)CCc1ccccc1-2 | 96.0 | - | 58.3 | - | - | 54.3
O=c1cc(C(F)(F)F)[nH]c(=S)n1-c1ccccc1 | - | - | - | - | - | .
COc1ccc(C2/C=C\CN(S(=O)(=O)c3ccc(C)cc3)CC(=O)N2Cc2cccc(F)c2)cc1 (centres undefined) | - | . | - | - | - | .
Cc1cc(C)cc(NC(=O)c2sc3nc4n(c(=O)c3c2C)CCC4)c1 | - | - | 42.9 | - | - | -
O=C(CCC1CCCN(C(=O)c2cc3ccccc3o2)C1)NCc1ccc(F)c(F)c1 (centres undefined) | - | - | . | . | . | .
COc1ccc(NC(=O)c2ccc(OC(=S)N(C)c3ccc(OC)cc3)cc2)cc1 | - | - | - | - | - | .
COc1ccc(Sc2cnn(-c3ccccc3)c(=O)c2Cl)cc1 | - | . | 48 | - | - | 45
N#Cc1cc2c(nc1SCC(O)CS(=O)(=O)Cc1ccc(Cl)cc1)CCCC2 (centres undefined) | - | - | - | - | - | .
NC(=S)n1[nH]c(-c2ccc([N+](=O)[O-])cc2)c(N=Nc2cccc(Cl)c2)c1=O | - | . | 41 | - | - | 43
COC(=O)c1cccnc1-n1c(=O)c2cccnc2n(Cc2ccc(Cl)cc2)c1=O | . | - | 49.0 | - | - | 36.8
Cc1c(Br)c([N+](=O)[O-])nn1C(C)C(=O)N1CCCc2ccccc21 (centres undefined) | - | - | 40 | - | - | 37
Cc1ccccc1CC1(CO)CCCN(C(=O)c2cc(Cl)ccc2F)C1 (centres undefined) | - | - | 41.9 | - | - | 31.9
CCCCCCC1CCC(C(=O)Nn2c(C)nc3ccccc3c2=O)CC1 (centres undefined) | - | - | - | - | - | .
COc1ccc(N2CCN(C(=O)CCC(=O)N3Cc4ccccc4Oc4ncccc43)CC2)cc1 | - | - | - | - | - | .
Cc1nc(CN2CCN(S(=O)(=O)c3c(Cl)cc(Br)cc3Cl)CC2)cs1 | . | . | 48.7 | - | - | 43.7
CCc1nc2ccccc2c(=O)n1NC(=O)c1c(O)c2ccccc2n(CC)c1=O | . | - | - | - | - | .
COc1ccc(N/N=C(\C#N)C(N)=O)cc1 | - | - | - | - | - | .
Cc1cc(C(F)(F)F)n2nc(-c3sccc3-n3cccc3)cc2n1 | - | - | - | - | - | .
C=C(C)C(=O)NNc1ccccc1 | - | - | 41 | - | - | 37
CC(=O)N1CCc2cc(S(=O)(=O)Nc3ccc(C)cc3C)ccc21 | - | - | - | - | - | .
COc1ccc(NC(=O)CC2SC(=O)NC2=O)cc1 (centres undefined) | - | - | 40.7 | - | - | 33.5
COc1ccc(NC(=S)c2ccc3ccccc3n2)cc1 | - | - | 56.3 | - | - | -
C=CC(C)(C)c1c(O)c(CC=C(C)C)c(O)c2c(=O)c3ccc(O)c(O)c3oc12 | 105.5 | - | 43.6 | - | - | 29.4
CCCCN(C(=O)C1CC(=O)N(Cc2ccc(C)cc2)C1)c1c(N)n(CCCC)c(=O)[nH]c1=O (centres undefined) | - | - | - | - | - | .
